Measured values published in PubChem BioAssay (NCI).
Compounds without any hit were thinned out: in the full panel of roughly 83,000, 20% have a hit.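 Cells were grown in 96-well plates and exposed to the test compound at a single concentration for 48 hours; results are reported as percent growth, with values below 10 considered active.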 Activity calls are given as the source filed them.

Columns and labels:
Test in all cases: NCI-60 one-dose screen, 48 h (100 = growth as untreated, 0 = no growth, -100 = all killed)
Settings in all cases: 10 µM unless noted
DU-145 prostate = test system: DU-145 prostate
K-562 leukemia = test system: K-562 leukemia
MALME-3M melanoma = test system: MALME-3M melanoma
MDA-MB-231 breast = test system: MDA-MB-231 breast
RXF 393 renal = test system: RXF 393 renal
SF-268 CNS = test system: SF-268 CNS
SF-539 CNS = test system: SF-539 CNS
UACC-257 melanoma = test system: UACC-257 melanoma
M14 melanoma = test system: M14 melanoma
HCT-15 colon = test system: HCT-15 colon
HT29 colon = test system: HT29 colon
SNB-75 CNS = test system: SNB-75 CNS
SNB-19 CNS = test system: SNB-19 CNS
U251 CNS = test system: U251 CNS
PC-3 prostate = test system: PC-3 prostate
SK-MEL-5 melanoma = test system: SK-MEL-5 melanoma
UACC-62 melanoma = test system: UACC-62 melanoma
LOX IMVI melanoma = test system: LOX IMVI melanoma
SK-MEL-28 melanoma = test system: SK-MEL-28 melanoma

SMILES | growth (DU-145 prostate) | growth (K-562 leukemia) | growth (MALME-3M melanoma) | growth (MDA-MB-231 breast) | growth (RXF 393 renal) | growth (SF-268 CNS) | growth (SF-539 CNS) | growth (UACC-257 melanoma) | growth (M14 melanoma) | growth (HCT-15 colon) | growth (HT29 colon) | growth (SNB-75 CNS) | growth (SNB-19 CNS) | growth (U251 CNS) | growth (PC-3 prostate) | growth (SK-MEL-5 melanoma) | growth (UACC-62 melanoma) | growth (LOX IMVI melanoma) | growth (SK-MEL-28 melanoma)
COc1ccc(/C=c2\c(=O)n(-c3ccccc3)c3nn4c(n23)=NNC42CCCCC2)cc1 | 106% (inactive) | 109% (inactive) | 97.8% (inactive) | 87.3% (inactive) | 110% (inactive) | 92% (inactive) | 102% (inactive) | 111% (inactive) | 102% (inactive) | 102% (inactive) | 106% (inactive) | 87.7% (inactive) | 93.9% (inactive) | 103% (inactive) | 90.1% (inactive) | 100% (inactive) | 93.2% (inactive) | 95.1% (inactive) | 111% (inactive)
Cc1nn(-c2ccc(Cl)cc2)c(=O)n1CCN1CCOCC1 | 78.5% (inactive) | 70.1% (inactive) | 59.1% (inactive) | 57.3% (inactive) | 42.1% (inactive) | 48.4% (inactive) | 67% (inactive) | 73.4% (inactive) | 69.8% (inactive) | 74.2% (inactive) | 104% (inactive) | 7.65% (active) | 58.7% (inactive) | 42.9% (inactive) | 80.8% (inactive) | 80.3% (inactive) | 82.8% (inactive) | 81.6% (inactive) | 92.9% (inactive)
COc1ccc(-c2nc3ccc(Cc4ccc5nc(-c6ccc(OC)cc6)[nH]c5c4)cc3[nH]2)cc1 | 64.6% (inactive) | 13.4% (inactive) | -13.1% (active) | 17.3% (inactive) | 93.9% (inactive) | 6.83% (active) | 56.6% (inactive) | -20% (active) | 40.1% (inactive) | 77.1% (inactive) | 44.2% (inactive) | 92.9% (inactive) | 49% (inactive) | 16.9% (inactive) | 43.3% (inactive) | 13.5% (inactive) | 38.2% (inactive) | 15.7% (inactive) | 82.3% (inactive)
O=S(=O)(NCC[C@@H]1C[C@H]1c1ccc2ccccc2c1)c1ccc(C(F)(F)F)cc1 | 96.6% (inactive) | 89.2% (inactive) | 88.5% (inactive) | 94.6% (inactive) | 109% (inactive) | 89.3% (inactive) | 99.9% (inactive) | 100% (inactive) | 96.2% (inactive) | 93.4% (inactive) | 92.7% (inactive) | 73.6% (inactive) | 97.3% (inactive) | 93.5% (inactive) | 81.7% (inactive) | 94.5% (inactive) | 78.5% (inactive) | 97.8% (inactive) | 108% (inactive)
C=CCn1c(SCC(=O)Nc2ccc(/C(C)=N\O)cc2)nnc1-c1cc(-c2ccc(Cl)cc2)nc2ccccc12 | 48.5% (inactive) | 13.4% (inactive) | 71.7% (inactive) | 35% (inactive) | 47% (inactive) | 38.2% (inactive) | 15.8% (inactive) | 47.9% (inactive) | 20.4% (inactive) | 25.1% (inactive) | 24.7% (inactive) | 40.9% (inactive) | 49.4% (inactive) | 25.8% (inactive) | 22.9% (inactive) | 33.9% (inactive) | 25.5% (inactive) | -66.6% (active) | 45.3% (inactive)
FC(F)(F)C1=NNC(c2ccc3ccccc3c2)=NN1 | 104% (inactive) | 95.2% (inactive) | 107% (inactive) | 81.9% (inactive) | 123% (inactive) | 100% (inactive) | 93.9% (inactive) | 104% (inactive) | 98.3% (inactive) | 97.9% (inactive) | 107% (inactive) | 80.3% (inactive) | 96.6% (inactive) | 99.2% (inactive) | 109% (inactive) | 97.8% (inactive) | 101% (inactive) | 90.5% (inactive) | 112% (inactive)
CCCNC(=S)N/N=C(\C)c1ccccn1 | 34.3% (inactive) | 17% (inactive) | 24.3% (inactive) | 41.1% (inactive) | 10.4% (inactive) | 38.7% (inactive) | 24.2% (inactive) | 12% (inactive) | 6.11% (active) | 28.5% (inactive) | 37.2% (inactive) | 74.2% (inactive) | 38.4% (inactive) | 21.7% (inactive) | 26.7% (inactive) | 22.4% (inactive) |  | 9.29% (active) | 52.4% (inactive)
CCN(CC)CCCCCCCNc1cc(OC)cc2c(C)ccnc12 | 102% (inactive) | 36.7% (inactive) | 103% (inactive) | 54.1% (inactive) | 91.6% (inactive) | 91.1% (inactive) | 91.3% (inactive) | 92.6% (inactive) | 97.6% (inactive) | 76.8% (inactive) | 52.5% (inactive) | 82.9% (inactive) | 96.3% (inactive) | 86% (inactive) | 51.4% (inactive) | 85.3% (inactive) | 91.3% (inactive) | 56.6% (inactive) | 105% (inactive)
O=C1C2=C(C(=O)c3c(O)ccc(O)c31)N(c1ccc(N3CCOCC3)nc1)Cc1ccccc1O2 | -98% (active) | -17.5% (active) | -91.6% (active) | -89.6% (active) | -92.1% (active) | -42.5% (active) | -72.1% (active) | -92% (active) | -89.3% (active) | -77.4% (active) | -47.7% (active) | -19.8% (active) | 12.2% (inactive) | 0.735% (active) | 1.08% (active) | -75% (active) | -66.7% (active) | -66.8% (active) | -77% (active)
COc1ccc(/C=c2\c(=O)n(-c3ccccc3)c3nn4c(=O)c(=O)[nH]nc4n23)cc1 | 115% (inactive) | 122% (inactive) | 104% (inactive) | 122% (inactive) | 123% (inactive) | 104% (inactive) | 103% (inactive) | 110% (inactive) | 99.5% (inactive) | 106% (inactive) | 110% (inactive) | 109% (inactive) | 111% (inactive) | 112% (inactive) | 102% (inactive) |  | 101% (inactive) | 96.3% (inactive) | 131% (inactive)
COC1CC(N)C2OC(c3ccccc3)OCC2O1 (centres undefined) | 115% (inactive) | 93.9% (inactive) | 106% (inactive) | 98.3% (inactive) | 115% (inactive) | 108% (inactive) | 101% (inactive) | 95.4% (inactive) | 107% (inactive) | 97.1% (inactive) | 103% (inactive) | 71.4% (inactive) | 103% (inactive) | 99.8% (inactive) | 105% (inactive) | 105% (inactive) |  | 98.8% (inactive) | 105% (inactive)
CN1CCN(Cc2ccc(NC(=O)c3cncc(C#Cc4ncc5cnccn45)c3)cc2C(F)(F)F)CC1 | 46.8% (inactive) | 8.73% (active) | 14.7% (inactive) | 25.6% (inactive) | 51.1% (inactive) | 56.4% (inactive) | 37.8% (inactive) | 55.3% (inactive) | 9.27% (active) | 56.7% (inactive) | 27.4% (inactive) | 38.1% (inactive) | 94.5% (inactive) |  | 54.9% (inactive) | 55.3% (inactive) | 57.3% (inactive) | 26.5% (inactive) | 38.1% (inactive)
NC(=S)N/N=C(/c1cccs1)C1CC1 | 105% (inactive) | 69.3% (inactive) | 96% (inactive) | 91.4% (inactive) | 102% (inactive) | 99.4% (inactive) | 95.7% (inactive) | 39.4% (inactive) | 71.3% (inactive) | 71% (inactive) | 58.4% (inactive) | 77.2% (inactive) | 100% (inactive) |  | 63.5% (inactive) | 106% (inactive) | 98.8% (inactive) | 68.3% (inactive) | 101% (inactive)
COc1ccc(-c2nn(-c3cccc(Cl)c3)cc2/C=C2\C(=N)N(c3ccccc3)N=C2N)cc1 | 37.6% (inactive) | 1.77% (active) | 28.8% (inactive) | 59% (inactive) | 85% (inactive) | 47.8% (inactive) | -12.8% (active) | 58.4% (inactive) | 5.51% (active) | 44.5% (inactive) | 57.4% (inactive) | 81.6% (inactive) | 83.5% (inactive) | 66.3% (inactive) | 39.6% (inactive) | 34.8% (inactive) |  | 6.46% (active) | 32.8% (inactive)
COc1cccc(NC(=O)c2c(-c3ccccc3)c(-c3ccccc3)n[nH]c2=O)c1 | 106% (inactive) | 81.9% (inactive) | 101% (inactive) | 102% (inactive) | 103% (inactive) | 105% (inactive) | 101% (inactive) | 97.9% (inactive) | 103% (inactive) | 97.6% (inactive) | 101% (inactive) | 77.9% (inactive) | 93.4% (inactive) | 101% (inactive) | 94.6% (inactive) | 99.4% (inactive) |  | 96.3% (inactive) | 102% (inactive)
c1ccc(C(Nc2ccccn2)(c2ccccc2)c2ccccc2)cc1 | 85.6% (inactive) | 56% (inactive) | 109% (inactive) | 66.8% (inactive) | 82.9% (inactive) | 99.5% (inactive) | 86.4% (inactive) | 97.4% (inactive) | 87.9% (inactive) | 74.1% (inactive) | 69.9% (inactive) | 74.8% (inactive) | 77.5% (inactive) |  | 39.1% (inactive) | 70.3% (inactive) | 59.3% (inactive) | 100% (inactive) | 98.5% (inactive)
CC1=C(C(=O)Nc2ccc(F)cc2)C(c2ccc(C)cc2)C2=C(CC(C)(C)CC2=O)N1 (centres undefined) | 106% (inactive) | 93.3% (inactive) | 102% (inactive) | 86.6% (inactive) | 92.1% (inactive) | 88% (inactive) | 93.3% (inactive) | 98.5% (inactive) | 101% (inactive) | 94% (inactive) | 100% (inactive) | 55.7% (inactive) | 92.5% (inactive) |  | 75.3% (inactive) | 94.1% (inactive) | 86.4% (inactive) | 90% (inactive) | 97.1% (inactive)
